The values that follow come from PubChem BioAssay (Tox21).

Inconclusive results are not listed. Values without a mark were called inactive. Activity calls are given as the source filed them. Calls follow the shape of the dose curve; as a rule, active = well fitted cell-killing curve with a large enough effect in the repeat runs; inconclusive = weak or mixed curves, or effect the other way; inactive = no such curve, though single readings can be large or run the other way.
% is scaled to controls: 0 for no effect and ±100 for the full control effect.

The experiment can be described thus: qHTS assay to identify small molecule antagonists of the vitamin D receptor (VDR) signaling pathway - cell viability counter screen (AID 743225). Also: nearly all actives have a fitted effect of over 50% in size. As to conditions: VDR-bla HEK293T viability, CellTiter-Glo luminescence, 16 h; series mostly up to 61 µM; viability change, negative = cytotoxic: at the top concentration. An excerpt:
U.S. Tox21 Program National Center for Advancing Translational Sciences [NCATS] NIH Chemical Genomics Center [NCGC] U.S. Environmental Protection Agency [EPA] National Institutes of Environmental Health Sciences [NIEHS] National Toxicology Program [NTP] U.S. Food and Drug Administration [FDA] Tox21 Assay Overview: The vitamin D receptor (VDR), a member of nuclear hormone receptor superfamily, plays a critical role in calcium homeostasis and bone metabolism. It is also involved in cell differentiation and growth, and thrombogenicity. To identify the compounds that inhibit VDR signaling, the VDR-UAS-bla HEK 293T cell line (Invitrogen, Carlsbad, CA, USA) containing a beta-lactamase reporter gene under the control of an upstream activator sequence (UAS) was used to screen the Tox21 10K compound library. The cytotoxicity of the Tox21 compound library against the VDR-bla cell line was tested in parallel by measuring the cell viability using CellTiter-Glo assay (Promega, Madison, WI) in the same wells.
Tox21 Assay Protocol Summary: VDR-bla cells were dispensed at 2,000 cells/5 uL of assay medium per well into black wall/clear-bottom 1536-well plates using a Multidrop Combi (Thermo Fisher Scientific, Waltham, MA) dispenser. After the assay plates were incubated at a 37C and 5% CO2 for 4 h, 23 nL of compounds dissolved in DMSO, positive controls or DMSO only was transferred to the assay plate by a Pintool station (Kalypsys, San Diego, CA), followed by addition of 1 uL of 1-alpha, 25-Dihydroxy Vitamin D3 (3 nM, final concentration in the wells) using a Bioraptr Flying Reagent Dispenser (FRD) workstation (Beckman Coulter, Indianapolis, IN). The plates were incubated at 37C and 5% CO2 for 16 h, and then 1 uL of LiveBLAzerTM B/G FRET substrate was added using a Bioraptr FRD. The plates were incubated at room temperature for 2 h and fluorescence intensity was measured by an Envision plate reader (PerkinElmer, Shelton, CT). For cell viability readout that measures cytotoxicity, 3 ul/well of CellTiter-Glo reagent was added into the assay plates using a Bioraptr FRD. After 30 min incubation at room temperature, the luminescence intensity in the plates was measured using a ViewLux plate reader (PerkinElmer).
Background: qHTS replaces the single test concentration by a dilution series.
For the compound `CCCN(CCC)N=O`, the “viability change, negative = cytotoxic” value is -6.64%. Regarding `c1cc2c3c(cccc3c1)CC2`, the outcome was inactive. As for `CCCCN(CCCC)SN(C)C(=O)Oc1cccc2c1OC(C)(C)C2`, the compound was called inactive. `c1ccc2c(c1)Oc1ccccc1O2`: the outcome was inactive. For the compound `COC(=O)c1ccccc1C(=O)OC`, the outcome was inactive. Regarding `COCCl`, the outcome was inactive. In the case of `C=CC(N)=O`, the compound was called inactive. Regarding `O=Cc1cccc(Oc2ccccc2)c1`, the compound was classed as inactive. Take `COC(=O)c1ccccc1N`: the compound was classed as inactive. Regarding `Cc1cc(Cl)ccc1O`, the call was inactive. On to `Clc1cccc(Cl)c1Cl`, for which the compound was called inactive. As for `CCNc1nc(NC(C)C)nc(SC)n1`, the outcome was inactive. For the compound `CON(C)C(=O)Nc1ccc(Cl)c(Cl)c1`, the compound was called inactive.

For the compound `CCCN(CCC)c1c([N+](=O)[O-])cc(C(F)(F)F)cc1[N+](=O)[O-]`, the outcome was inactive. Turning to `ClCc1cccnc1`, the call was inactive.

For the compound `CC(C)(C)OOC(C)(C)C`, the compound was called inactive. For `CCOC(=O)c1ccccc1C(=O)OCC`, the compound was classed as inactive. The same measure, in the same setting: then `CC(NC(C)(C)C)C(=O)c1cccc(Cl)c1` (stereo not given), with “inactive”. Consider `CC(C)(Cl)Cl`, for which the outcome was inactive.

As to `[O-][Cl+2]([O-])O`, the outcome was inactive. Same read-out and setting: then `CC(C)(C)OOC(=O)c1ccccc1`, with “inactive”; and `Cc1ccccc1O`, with “inactive”. Regarding `Cc1[nH]c(=O)n(C(C)(C)C)c(=O)c1Cl`, the call was inactive. On the same count and under the same terms, then `Clc1ccccc1Cl`, with “inactive”. Regarding `CC(=O)C=C(C)C`, the compound was called inactive.

Turning to `O=S(=O)(c1ccc(Cl)cc1)c1cc(Cl)c(Cl)cc1Cl`, the compound was classed as inactive. The same measure, in the same setting: then `Cc1ccc(N)cc1Cl`, with “inactive”. Turning to `Cc1ccc([N+](=O)[O-])cc1C`, the “viability change, negative = cytotoxic” value is -7.3%. In the case of `CC(C)OC(=O)Nc1cccc(Cl)c1`, the call was inactive.

Take `CCC[CH2][Sn]([Cl])([Cl])[Cl]`: the compound was classed as inactive. Turning to `CC(Oc1ccc(Cl)cc1Cl)C(=O)O` (stereo not given), the result was inactive.

Consider `O=[N+]([O-])c1ccccc1`, for which the compound was classed as inactive. In the case of `COP(N)(=O)SC` (stereo not given), the result was inactive. Consider `O=c1ccc(=O)[nH][nH]1`, for which the “viability change, negative = cytotoxic” value is 8.9%. As for `CN(N=O)c1ccccc1`, the outcome was inactive. Regarding `[N-]=[N+]=[N-]`, the outcome was inactive.

As to `c1ccc2c(c1)oc1ccccc12`, the compound was called inactive. As for `CCOP(=S)(OCC)Oc1cnc2ccccc2n1`, the outcome was inactive. For `O=[N+]([O-])c1ccc(Oc2ccc(Cl)cc2Cl)cc1`, the “viability change, negative = cytotoxic” value was 14.7% [at 78.8 µM]. Take `ClCCBr`: the result was inactive.
